# Several values for one entry are separate records, joined by “and”; a condition that tells them apart may be missing. Identical values can stand only once. About 2,000 (36%) of roughly 5,500 compounds were called active. Another 18% or so got no clear call; they are omitted. Some of the results follow. A number with no mark means an inactive call. Rule as the data show it: active = normalized growth mostly below about 0.91 (no sharp cut-off); inconclusive = no clear call, values can overlap the other calls; inactive = mostly above about 0.92.
# Assay: chemical genetic growth profiling, strain panel (AID 1159580);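 also: tested at 20 µM; growth read once vehicle control cultures reached saturation at 30 °C; 1 = growth at the plate median or of vehicle wells; lower values mean less growth of the strain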
# Conditions: growth OD
smiles,measurement,setting,value
Clc1ccc2c(c1)C(N1CCNCC1)=Nc1ccccc1O2,normalized growth,"S. cerevisiae deletion strains, locus YKL068W, hits give low values",0.996
same,normalized growth,"S. cerevisiae deletion strains, locus YKL085W, strain MDH1 (second series), hits give low values",1.01
same,normalized growth,"S. cerevisiae deletion strains, locus YKL085W, strain MDH1, hits give low values",1.01
same,normalized growth,"S. cerevisiae deletion strains, locus YKL160W, strain elf1, hits give low values",1.01
same,normalized growth,"S. cerevisiae deletion strains, locus YKL190W, strain CNB1, hits give low values",0.996
same,normalized growth,"S. cerevisiae deletion strains, locus YKR001C, strain vps1, hits give low values",1.03
same,normalized growth,"S. cerevisiae deletion strains, locus YKR026C, strain gcn3, hits give low values",0.983
same,normalized growth,"S. cerevisiae deletion strains, locus YKR091W, strain srl3, hits give low values",0.989
same,normalized growth,"S. cerevisiae deletion strains, locus YLL001W, strain dnm1, hits give low values",0.987
same,normalized growth,"S. cerevisiae deletion strains, locus YLL026W, hits give low values",1
same,normalized growth,"S. cerevisiae deletion strains, locus YLL041C, strain sdh2, hits give low values",1
same,normalized growth,"S. cerevisiae deletion strains, locus YLR027C, strain aat2, hits give low values",0.986
same,normalized growth,"S. cerevisiae deletion strains, locus YLR039C, strain RIC1, hits give low values",1.32
same,normalized growth,"S. cerevisiae deletion strains, locus YLR058C, strain SHM2, hits give low values",0.979
same,normalized growth,"S. cerevisiae deletion strains, locus YLR102C, strain apc9, hits give low values",0.993
same,normalized growth,"S. cerevisiae deletion strains, locus YLR113W, strain HOG1, hits give low values",1.02
same,normalized growth,"S. cerevisiae deletion strains, locus YLR221C, strain rsa3, hits give low values",0.985
same,normalized growth,"S. cerevisiae deletion strains, locus YLR258W, strain gsy2, hits give low values",0.991
same,normalized growth,"S. cerevisiae deletion strains, locus YLR262C, strain YPT6 (second series), hits give low values",1.04
same,normalized growth,"S. cerevisiae deletion strains, locus YLR262C, strain YPT6, hits give low values",1.38
same,normalized growth,"S. cerevisiae deletion strains, locus YLR268W, strain sec22, hits give low values",1.08
same,normalized growth,"S. cerevisiae deletion strains, locus YLR320W, strain mms22, hits give low values",0.967
same,normalized growth,"S. cerevisiae deletion strains, locus YLR330W, strain CHS5, hits give low values",0.988
same,normalized growth,"S. cerevisiae deletion strains, locus YLR342W, strain FKS1 (second series), hits give low values",0.901
same,normalized growth,"S. cerevisiae deletion strains, locus YLR342W, strain FKS1, hits give low values",0.955
same,normalized growth,"S. cerevisiae deletion strains, locus YLR357W, strain rsc2, hits give low values",0.97
same,normalized growth,"S. cerevisiae deletion strains, locus YLR370C, strain arc18, hits give low values",0.993
same,normalized growth,"S. cerevisiae deletion strains, locus YLR371W, strain rom2, hits give low values",0.968
same,normalized growth,"S. cerevisiae deletion strains, locus YLR384C, strain iki3, hits give low values",0.977
same,normalized growth,"S. cerevisiae deletion strains, locus YLR418C, strain cdc73, hits give low values",0.981
same,normalized growth,"S. cerevisiae deletion strains, locus YML016C, strain PPZ1, hits give low values",0.981
same,normalized growth,"S. cerevisiae deletion strains, locus YML032C, strain rad52, hits give low values",1.01
same,normalized growth,"S. cerevisiae deletion strains, locus YML120C, strain ndi1, hits give low values",1.01
same,normalized growth,"S. cerevisiae deletion strains, locus YML124C, strain tub3, hits give low values",0.979
same,normalized growth,"S. cerevisiae deletion strains, locus YMR058W, strain fet3, hits give low values",0.981
same,normalized growth,"S. cerevisiae deletion strains, locus YMR078C, strain ctf18, hits give low values",0.983
same,normalized growth,"S. cerevisiae deletion strains, locus YMR125W, strain sto1, hits give low values",0.928
same,normalized growth,"S. cerevisiae deletion strains, locus YMR129W, hits give low values",1.01
same,normalized growth,"S. cerevisiae deletion strains, locus YMR205C, strain PFK2, hits give low values",0.998
same,normalized growth,"S. cerevisiae deletion strains, locus YMR223W, strain ubp8, hits give low values",0.962
same,normalized growth,"S. cerevisiae deletion strains, locus YMR231W, strain pep5, hits give low values",0.487 (active)
same,normalized growth,"S. cerevisiae deletion strains, locus YMR263W, strain SAP30, hits give low values",0.979
same,normalized growth,"S. cerevisiae deletion strains, locus YMR307W, strain GAS1, hits give low values",1.15
same,normalized growth,"S. cerevisiae deletion strains, locus YNL067W, strain RPL9B, hits give low values",1.01
same,normalized growth,"S. cerevisiae deletion strains, locus YNL071W, strain lat1, hits give low values",0.972
same,normalized growth,"S. cerevisiae deletion strains, locus YNL128W, strain TEP1, hits give low values",0.975
same,normalized growth,"S. cerevisiae deletion strains, locus YNL153C, strain GIM3, hits give low values",1.01
same,normalized growth,"S. cerevisiae deletion strains, locus YNL175C, strain NOP13, hits give low values",1
same,normalized growth,"S. cerevisiae deletion strains, locus YNL183C, strain NPR1, hits give low values",0.966
same,normalized growth,"S. cerevisiae deletion strains, locus YNL197C, strain WHI3, hits give low values",1.01
same,normalized growth,"S. cerevisiae deletion strains, locus YNL209W, strain ssb2, hits give low values",0.991
same,normalized growth,"S. cerevisiae deletion strains, locus YNL224C, strain SQS1, hits give low values",1.02
same,normalized growth,"S. cerevisiae deletion strains, locus YNL233W, strain BNI4, hits give low values",1
same,normalized growth,"S. cerevisiae deletion strains, locus YNL248C, strain rpa49, hits give low values",0.998
same,normalized growth,"S. cerevisiae deletion strains, locus YNL250W, strain rad50, hits give low values",0.981
same,normalized growth,"S. cerevisiae deletion strains, locus YNL271C, strain bni1, hits give low values",0.994
same,normalized growth,"S. cerevisiae deletion strains, locus YNL298W, strain CLA4, hits give low values",0.97
same,normalized growth,"S. cerevisiae deletion strains, locus YNL307C, strain MCK1, hits give low values",0.983
same,normalized growth,"S. cerevisiae deletion strains, locus YNL322C, strain KRE1 (second series), hits give low values",0.986
same,normalized growth,"S. cerevisiae deletion strains, locus YNL322C, strain KRE1, hits give low values",0.99 and 0.992
same,normalized growth,"S. cerevisiae deletion strains, locus YNR049C, strain mso1, hits give low values",0.995
same,normalized growth,"S. cerevisiae deletion strains, locus YNR052C, strain pop2, hits give low values",0.97
same,normalized growth,"S. cerevisiae deletion strains, locus YOL006C, strain TOP1, hits give low values",1.06
same,normalized growth,"S. cerevisiae deletion strains, locus YOL012C, strain htz1",1.29
same,normalized growth,"S. cerevisiae deletion strains, locus YOL147C, strain pex11, hits give low values",1
same,normalized growth,"S. cerevisiae deletion strains, locus YOR001W, strain rrp6, hits give low values",0.937
same,normalized growth,"S. cerevisiae deletion strains, locus YOR061W, strain CKA2, hits give low values",0.969
same,normalized growth,"S. cerevisiae deletion strains, locus YOR069W, strain VPS5, hits give low values",0.991
same,normalized growth,"S. cerevisiae deletion strains, locus YOR070C, strain gyp1, hits give low values",1
same,normalized growth,"S. cerevisiae deletion strains, locus YOR080W, strain dia2, hits give low values",0.989
same,normalized growth,"S. cerevisiae deletion strains, locus YOR083W, strain WHI5 (second series), hits give low values",1.13 [resistant] (active)
same,normalized growth,"S. cerevisiae deletion strains, locus YOR083W, strain WHI5, hits give low values",0.937
same,normalized growth,"S. cerevisiae deletion strains, locus YOR106W, strain vam3, hits give low values",0.953
same,normalized growth,"S. cerevisiae deletion strains, locus YOR136W, strain idh2, hits give low values",0.975
same,normalized growth,"S. cerevisiae deletion strains, locus YOR144C, strain elg1, hits give low values",0.99
same,normalized growth,"S. cerevisiae deletion strains, locus YOR184W, strain ser1, hits give low values",1.01
same,normalized growth,"S. cerevisiae deletion strains, locus YOR231W, strain MKK1, hits give low values",1.02
same,normalized growth,"S. cerevisiae deletion strains, locus YOR265W, strain rbl2, hits give low values",0.992
same,normalized growth,"S. cerevisiae deletion strains, locus YOR270C, strain vph1, hits give low values",0.818
same,normalized growth,"S. cerevisiae deletion strains, locus YOR290C, strain snf2, hits give low values",0.948
same,normalized growth,"S. cerevisiae deletion strains, locus YOR316C, strain cot1, hits give low values",0.987
same,normalized growth,"S. cerevisiae deletion strains, locus YPL051W, strain arl3, hits give low values",0.987
same,normalized growth,"S. cerevisiae deletion strains, locus YPL055C, strain LGE1, hits give low values",0.989
same,normalized growth,"S. cerevisiae deletion strains, locus YPL078C, strain atp4, hits give low values",0.991
same,normalized growth,"S. cerevisiae deletion strains, locus YPL106C, strain sse1, hits give low values",0.966
same,normalized growth,"S. cerevisiae deletion strains, locus YPL240C, strain hsp82, hits give low values",0.978
same,normalized growth,"S. cerevisiae deletion strains, locus YPL241C, strain CIN2, hits give low values",1 and 0.992
same,normalized growth,"S. cerevisiae deletion strains, locus YPL256C, strain CLN2, hits give low values",1.03
same,normalized growth,"S. cerevisiae deletion strains, locus YPR119W, strain clb2, hits give low values",0.994
same,normalized growth,"S. cerevisiae deletion strains, locus YPR141C, strain kar3, hits give low values",0.956
same,normalized growth,"S. cerevisiae deletion strains, locus YPR163C, strain tif3, hits give low values",0.986
same,normalized growth,"S. cerevisiae deletion strains, locus YPR167C, strain met16, hits give low values",0.988
same,normalized growth,"S. cerevisiae deletion strains, strain wtn01, hits give low values",0.991
same,normalized growth,"S. cerevisiae strains, strain wild type, hits give low values",0.977

# Source: PubChem BioAssay AID1159580 (chemical genetic matrix, 2015)
